Compounds with a hit are over-represented: about 7.3% of the library has one in this group of screens.
SMN2 splice up = SMN2 splice variant enhancement; AID 1458; HEK293 SMN2-luciferase splicing reporter, luminescence, 30-36 h; 210,000 compounds, 2.8% hits; Potency, µM (highest dose often 46.1 µM), actives largely listed as activators; note: nearly all actives have a fitted effect of over 55% in size
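qHTS luciferase splicing reporter: luminescence rises when SMN2 exon 7 is included in transfected HEK293 cells. Compound exposure lasted 30-36 h at 37C, with 4.5 mM final sodium butyrate as control, followed by a ONE-Glo read.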
ELG1 genotoxic = inducers of genotoxicity in HEK293T ELG1-luciferase cells. HEK293T ELG1-luciferase reporter, luminescence, 16 h. Potency, µM (series often up to 46 µM), hits mostly activators. 330,000 compounds, 1.3% hits; note: nearly all actives have a fitted effect of over 60% in size
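DMSO vehicle served as control against compound-treated ELG1-luciferase HEK293T cells; exposure lasted 16 hr at 37 °C and 5% CO2, followed by ONE-Glo luminescence detection after 30 min.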
FLuc counter = counter-screen for miR-21 project: firefly luciferase inhibitors or activators; P08659; AID 588342; purified FLuc, Km substrates, luminescence inhibition; 360,000 compounds, 6.9% hits; Potency, µM (titrated, usually from 57.5 µM), most hits filed as inhibitors; note: nearly all actives have a fitted effect of over 55% in size
Target sequence (P08659 whole entry, looked up): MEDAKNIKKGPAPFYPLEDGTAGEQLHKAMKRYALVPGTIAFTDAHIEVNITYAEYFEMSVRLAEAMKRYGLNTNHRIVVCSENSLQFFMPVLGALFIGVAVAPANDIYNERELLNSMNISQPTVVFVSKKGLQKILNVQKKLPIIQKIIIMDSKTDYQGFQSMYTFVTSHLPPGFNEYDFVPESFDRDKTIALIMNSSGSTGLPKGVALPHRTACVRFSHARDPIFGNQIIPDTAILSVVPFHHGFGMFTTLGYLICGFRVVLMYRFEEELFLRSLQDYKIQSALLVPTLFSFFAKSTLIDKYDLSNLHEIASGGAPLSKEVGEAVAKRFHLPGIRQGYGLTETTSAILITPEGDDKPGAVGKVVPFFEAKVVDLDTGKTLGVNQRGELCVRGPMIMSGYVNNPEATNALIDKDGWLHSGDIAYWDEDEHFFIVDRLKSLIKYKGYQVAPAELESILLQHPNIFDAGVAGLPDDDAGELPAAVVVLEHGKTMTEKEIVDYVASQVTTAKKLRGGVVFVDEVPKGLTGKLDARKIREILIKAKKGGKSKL
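Purified P. pyralis luciferase (10nM final) with 10uM D-luciferin and 10uM ATP (Km levels) in 50mM Tris acetate pH 7.5, 10mM Mg acetate, 0.01% Tween-20, 0.05% BSA; qHTS 6-point titration, ~60 µM downward; luminescence read.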
NPC1 promoter act = activates the NPC1 promoter; Huh7 NPC1 promoter luciferase reporter, 24 h; 320,000 compounds, 2.4% hits; AID 485313; Potency, µM (titrated, usually from 9.22 µM), actives largely listed as activators; note: nearly all actives have a fitted effect of over 60% in size
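Compounds in DMSO were transferred onto Huh7 NPC1-luciferase reporter cells pre-incubated 2 h; after 24 h at 37 °C, Amplite reagent was dispensed and luminescence recorded 10 min later.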
Rab9 promoter act = Rab9 promoter activation; 320,000 compounds, 2.8% hits; Huh7 Rab9 promoter-luciferase reporter, luminescence, 24 h; Potency, µM (top dose mostly 9.22 µM), hits mostly activators; note: nearly all actives have a fitted effect of over 60% in size
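Steps: seed 1500 Huh7 Rab9-luc cells per well, rest 2 h at 37 °C; add compound in DMSO; incubate 24 h; add luciferase reagent, 10 min ambient; read luminescence.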
p53 reactivator = re-activators of mutant p53; H1299 p53-A138V BP100-luciferase reporter, luminescence, 24 h; Potency, µM (series often up to 92.2 µM), usual class: activators; 320,000 compounds, 0.063% hits; AID 504706; note: nearly all actives have a fitted effect of over 45% in size
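p53-null H1299 cells stably carrying temperature-sensitive p53-A138V and a BP100-luciferase reporter were pinned with compounds (4-point, 1:5 series) and held 24 hrs at 37 deg C. Luminescence was read 10 min after detection reagent.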
Hits are given with their value; i = inactive; ? = inconclusive; nt = not tested or not shown; [ ] = dose if it differs, or a comment. Calls come from the whole dose curve; as a rule, active = well fitted curve in the direction sought with a large enough effect; inconclusive = small, poorly fitted or top-dose-only effect, or another doubt; inactive = no such curve, though single readings can be large; an effect the other way counts as inactive or inconclusive.

SMILES	SMN2 splice up	ELG1 genotoxic	FLuc counter	NPC1 promoter act	Rab9 promoter act	p53 reactivator
Cc1ccc(NC(=O)c2cc3cccc([N+](=O)[O-])c3[nH]2)cc1	nt	?	2.4µM	3.2µM	1.3µM	?
O=C(NCc1ccc(CNC(=O)c2ccco2)cc1)c1ccco1	nt	i	i	i	i	i
CCOc1ccccc1-c1nc(-c2ccc(C)nc2OC)no1	?	?	9.5µM	4.5µM	3.2µM	?
Fc1ccc(-c2nnc(-c3ccc(F)cc3)o2)cc1	nt	?	4.3µM	2.8µM	?	nt
Cc1ccc(/C=N/Nc2ccc3ccccc3n2)o1	1.1µM	?	0.48µM	0.71µM	0.13µM	i
O=C(Nc1ccn(Cc2ccccc2)n1)c1cccc(Cn2cc([N+](=O)[O-])cn2)c1	i	i	15.1µM	i	i	i
Cc1nc(-c2cccc(NC(=O)c3ccc(Br)o3)c2)cs1	nt	i	?	i	i	i
Cc1sc(NC(=O)/C=C/c2ccco2)c(C(=O)O)c1C	nt	?	5.4µM	?	?	i
CCOC(=O)Cc1csc(NC(=O)c2ccoc2C)n1	i	14.6µM	?	i	i	?
Cc1ccc(-c2nc3cc(C(C)C)ccc3o2)cc1NC(=O)c1cc2ccccc2o1	i	nt	2.39µM	nt	nt	nt
N#C/C(=C\c1ccc[nH]1)C(=O)NCC1CCCO1 (stereo not drawn)	nt	i	i	i	i	i
CC(C)(C)c1ccc(C(=O)Oc2ccc3c(c2)OCC3=O)cc1	i	i	2.7µM	i	i	i
N/C(=N\OC(=O)CCC1CCCC1)c1cccnc1	i	i	13µM	i	i	?
O=C(O)c1ccc(NC(=O)c2ccc(COc3ccccc3)o2)cc1	nt	i	19µM	i	i	i
COc1ccc(CNc2oc(/C=C/c3cc(OC)c(OC)c(OC)c3)nc2C#N)cc1	?	nt	i	nt	nt	nt
Cc1ccc(-c2nc(C)c(CCNC(=O)C(=O)Nc3cc(C)ccc3C)s2)cc1	nt	nt	i	nt	nt	nt
CCCCC[C@H](O)/C=C/[C@@H]1[C@H]2C/C(=C/CCCC(=O)O)O[C@H]2C[C@H]1O	i	nt	nt	nt	nt	nt
FC(F)c1nc2ccccc2[nH]1	nt	i	i	i	i	i
Cc1c(CNC2CCCCC2)c(C(=O)O)c(C)n1Cc1ccccc1F	i	nt	i	nt	nt	nt
Cc1ccc(N(CC(=O)Nc2ccc(Cl)cc2)S(=O)(=O)c2cccc3nonc23)cc1	i	nt	i	nt	nt	nt
Cc1ccccc1OCC(=O)Nc1nc2ccccc2[nH]1	17.8µM	i	3.38µM	?	2.24µM	i
CCOC(=O)c1cnc(SCC(=O)N2CCN(C(=O)c3ccco3)CC2)nc1N	i	i	i	i	i	i
CC(C)n1cnc2cc(NCc3ccco3)ccc21	?	i	17µM	?	?	i
CC(=O)CSc1ccc(-c2nc3cc(C)c(C)cc3[nH]2)cn1	nt	i	i	i	i	i
Fc1ccc(F)c(C2=NNC(=NCC3CCCO3)SC2)c1 (stereo not drawn)	?	i	?	?	2.2µM	i
SMILES	SMN2 splice up	ELG1 genotoxic	FLuc counter	NPC1 promoter act	Rab9 promoter act	p53 reactivator
NC(=O)COc1ccc2oc(-c3ccccc3)cc(=O)c2c1	i	?	12µM	?	?	i
CC(=O)c1cccc(NC(=O)CSC(=O)c2ccccc2)c1	i	i	16.9µM	i	i	i
CC1(C)CC(N=C=O)CC(C)(CN=C=O)C1 (stereo not drawn)	i	nt	nt	nt	nt	nt
Cc1ccc(OC(=O)c2ccc3nc(C)sc3c2)cc1	14µM	2.9µM	2.4µM	0.79µM	0.63µM	i
Nc1ccc(Cl)c(-c2nc3ncccc3o2)c1	?	i	?	i	i	i
CC(=O)Nc1ccc(NC(=O)c2cc(-c3cc(C)c(C)cc3O)n[nH]2)cc1	nt	i	i	i	i	i
COc1cc(NC(=O)Nc2cccc3cccnc23)cc(OC)c1OC	nt	i	19µM	i	i	nt
O=C(COc1ccc2ccc(=O)oc2c1)Nc1nccs1	nt	?	15.1µM	2.24µM	2.82µM	?
c1cc(CNc2ccc3c(c2)OCO3)ccn1	i	i	i	i	i	i
Cc1cc2c(n1-c1ccc(C(=O)NCC(C)c3ccccc3)cc1)CCCC2 (stereo not drawn)	nt	nt	i	nt	nt	nt
Cc1ccc(N(CC(=O)Nc2ccc(Br)c(C)c2)S(=O)(=O)c2cccs2)cc1	i	nt	i	nt	nt	nt
